According to PubChem BioAssay AID1159580 (chemical genetic matrix, 2015):
Screen size: about 5,500 compounds; about 2,000 (36%) were called active. Inconclusive results (about 18%) are left out. No stated cut-off is given here; in the data, active means normalized growth mostly below about 0.91 (no sharp cut-off); inconclusive means no clear call, values can overlap the other calls; inactive means mostly above about 0.92. This is one part of the list.

Test: chemical genetic growth profiling, strain panel (AID 1159580);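 further: tested at 20 µM; growth read once vehicle control cultures reached saturation at 30 °C; 1 = growth at the plate median or of vehicle wells; lower values mean less growth of the strain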
Settings: growth OD
[1] = S. cerevisiae deletion strains, locus YAL013W, strain DEP1, hits give low values
[2] = S. cerevisiae deletion strains, locus YBR021W, strain FUR4, hits give low values
[3] = S. cerevisiae deletion strains, locus YBR229C, strain ROT2, hits give low values
[4] = S. cerevisiae deletion strains, locus YCL029C, strain bik1, hits give low values
[5] = S. cerevisiae deletion strains, locus YDL035C, strain GPR1, hits give low values
[6] = S. cerevisiae deletion strains, locus YDL074C, strain BRE1, hits give low values
[7] = S. cerevisiae deletion strains, locus YDL101C, strain DUN1, hits give low values
[8] = S. cerevisiae deletion strains, locus YDL134C, strain PPH21, hits give low values
[9] = S. cerevisiae deletion strains, locus YDL185W, strain tfp1, hits give low values
[10] = S. cerevisiae deletion strains, locus YDL192W, strain arf1, hits give low values
[11] = S. cerevisiae deletion strains, locus YDR101C, strain arx1, hits give low values
[12] = S. cerevisiae deletion strains, locus YDR150W, strain NUM1, hits give low values
[13] = S. cerevisiae deletion strains, locus YDR162C, strain NBP2, hits give low values
[14] = S. cerevisiae deletion strains, locus YDR318W, strain mcm21, hits give low values
[15] = S. cerevisiae deletion strains, locus YDR388W, hits give low values
[16] = S. cerevisiae deletion strains, locus YDR502C, strain sam2, hits give low values
[17] = S. cerevisiae deletion strains, locus YEL061C, strain CIN8, hits give low values
[18] = S. cerevisiae deletion strains, locus YER110C, hits give low values
[19] = S. cerevisiae deletion strains, locus YER155C, strain BEM2, hits give low values
[20] = S. cerevisiae deletion strains, locus YER167W, strain BCK2, hits give low values
[21] = S. cerevisiae deletion strains, locus YGL078C, strain dbp3, hits give low values
[22] = S. cerevisiae deletion strains, locus YGL086W, strain mad1, hits give low values
[23] = S. cerevisiae deletion strains, locus YGL248W, strain PDE1, hits give low values
[24] = S. cerevisiae deletion strains, locus YGR078C, strain PAC10, hits give low values
[25] = S. cerevisiae deletion strains, locus YGR135W, strain pre9, hits give low values
[26] = S. cerevisiae deletion strains, locus YGR229C, strain SMI1, hits give low values
[27] = S. cerevisiae deletion strains, locus YGR252W, strain gcn5, hits give low values
[28] = S. cerevisiae deletion strains, locus YHR030C, strain SLT2, hits give low values
[29] = S. cerevisiae deletion strains, locus YHR079C, strain IRE1 (second series), hits give low values
[30] = S. cerevisiae deletion strains, locus YHR094C, strain hxt1, hits give low values
[31] = S. cerevisiae deletion strains, locus YHR129C, strain ARP1, hits give low values
[32] = S. cerevisiae deletion strains, locus YHR200W, strain rpn10, hits give low values
[33] = S. cerevisiae deletion strains, locus YIL066C, strain RNR3, hits give low values
[34] = S. cerevisiae deletion strains, locus YIL073C, strain SPO22, hits give low values
[35] = S. cerevisiae deletion strains, locus YIL125W, strain kgd1, hits give low values
[36] = S. cerevisiae deletion strains, locus YIR030C, strain dcg1, hits give low values
[37] = S. cerevisiae deletion strains, locus YJL095W, strain BCK1, hits give low values
[38] = S. cerevisiae deletion strains, locus YJL134W, strain LCB3, hits give low values
[39] = S. cerevisiae deletion strains, locus YJL168C, strain set2, hits give low values
[40] = S. cerevisiae deletion strains, locus YJL187C, strain SWE1 (second series), hits give low values
[41] = S. cerevisiae deletion strains, locus YJR043C, strain POL32, hits give low values
[42] = S. cerevisiae deletion strains, locus YJR075W, strain HOC1, hits give low values
[43] = S. cerevisiae deletion strains, locus YKL009W, strain mrt4, hits give low values
[44] = S. cerevisiae deletion strains, locus YKL068W, hits give low values
[45] = S. cerevisiae deletion strains, locus YKL085W, strain MDH1 (second series), hits give low values
[46] = S. cerevisiae deletion strains, locus YKL085W, strain MDH1, hits give low values
[47] = S. cerevisiae deletion strains, locus YKL190W, strain CNB1, hits give low values
[48] = S. cerevisiae deletion strains, locus YKR001C, strain vps1, hits give low values
[49] = S. cerevisiae deletion strains, locus YLR039C, strain RIC1, hits give low values
[50] = S. cerevisiae deletion strains, locus YLR058C, strain SHM2, hits give low values
[51] = S. cerevisiae deletion strains, locus YLR102C, strain apc9, hits give low values
[52] = S. cerevisiae deletion strains, locus YLR262C, strain YPT6, hits give low values
[53] = S. cerevisiae deletion strains, locus YLR268W, strain sec22, hits give low values
[54] = S. cerevisiae deletion strains, locus YLR330W, strain CHS5, hits give low values
[55] = S. cerevisiae deletion strains, locus YLR342W, strain FKS1 (second series), hits give low values
[56] = S. cerevisiae deletion strains, locus YLR371W, strain rom2, hits give low values
[57] = S. cerevisiae deletion strains, locus YLR418C, strain cdc73, hits give low values
[58] = S. cerevisiae deletion strains, locus YML016C, strain PPZ1, hits give low values
[59] = S. cerevisiae deletion strains, locus YML032C, strain rad52, hits give low values
[60] = S. cerevisiae deletion strains, locus YML124C, strain tub3, hits give low values
[61] = S. cerevisiae deletion strains, locus YMR078C, strain ctf18, hits give low values
[62] = S. cerevisiae deletion strains, locus YMR223W, strain ubp8, hits give low values
[63] = S. cerevisiae deletion strains, locus YMR263W, strain SAP30, hits give low values
[64] = S. cerevisiae deletion strains, locus YMR307W, strain GAS1, hits give low values
[65] = S. cerevisiae deletion strains, locus YNL067W, strain RPL9B, hits give low values
[66] = S. cerevisiae deletion strains, locus YNL128W, strain TEP1, hits give low values
[67] = S. cerevisiae deletion strains, locus YNL153C, strain GIM3, hits give low values
[68] = S. cerevisiae deletion strains, locus YNL233W, strain BNI4, hits give low values
[69] = S. cerevisiae deletion strains, locus YNL250W, strain rad50, hits give low values
[70] = S. cerevisiae deletion strains, locus YNL271C, strain bni1, hits give low values
[71] = S. cerevisiae deletion strains, locus YNL298W, strain CLA4, hits give low values
[72] = S. cerevisiae deletion strains, locus YNL307C, strain MCK1, hits give low values
[73] = S. cerevisiae deletion strains, locus YNL322C, strain KRE1, hits give low values
[74] = S. cerevisiae deletion strains, locus YNR052C, strain pop2, hits give low values
[75] = S. cerevisiae deletion strains, locus YOL006C, strain TOP1, hits give low values
[76] = S. cerevisiae deletion strains, locus YOL012C, strain htz1
[77] = S. cerevisiae deletion strains, locus YOL147C, strain pex11, hits give low values
[78] = S. cerevisiae deletion strains, locus YOR061W, strain CKA2, hits give low values
[79] = S. cerevisiae deletion strains, locus YOR069W, strain VPS5, hits give low values
[80] = S. cerevisiae deletion strains, locus YOR136W, strain idh2, hits give low values
[81] = S. cerevisiae deletion strains, locus YOR144C, strain elg1, hits give low values
[82] = S. cerevisiae deletion strains, locus YOR184W, strain ser1, hits give low values
[83] = S. cerevisiae deletion strains, locus YOR316C, strain cot1, hits give low values
[84] = S. cerevisiae deletion strains, locus YPL055C, strain LGE1, hits give low values
[85] = S. cerevisiae deletion strains, locus YPL241C, strain CIN2, hits give low values
[86] = S. cerevisiae deletion strains, locus YPR119W, strain clb2, hits give low values
[87] = S. cerevisiae deletion strains, locus YPR141C, strain kar3, hits give low values
[88] = S. cerevisiae deletion strains, locus YPR163C, strain tif3, hits give low values
[89] = S. cerevisiae deletion strains, locus YPR167C, strain met16, hits give low values
[90] = S. cerevisiae deletion strains, strain wtn01, hits give low values
[91] = S. cerevisiae strains, strain wild type, hits give low values

Measured: normalized growth

Nc1nc2c(ncn2C2C[C@H](O)[C@@H](CO)O2)c(=O)[nH]1 (some centres undefined)
active: [4] 0.573 | [10] 0.179 | [11] 0.447 | [14] 0.322 | [15] 0.162 | [16] 0.359 | [18] 0.627 | [22] 0.357 | [25] 0.328 | [27] 0.352 | [29] 0.446 | [30] 0.456 | [32] 0.357 | [36] 0.46 | [39] 0.527 | [48] 0.189 | [51] 0.543 | [53] 0.406 | [56] 0.391 | [57] 0.261 | [59] 0.408 | [60] 0.554 | [61] 0.852 | [62] 0.315 | [72] 0.222 | [74] 0.137 | [76] 2.5 [resistant] | [77] 0.451 | [80] 0.531 | [81] 0.619 | [83] 0.416 | [86] 0.645 | [88] 0.37 | [89] 0.33 | [90] 0.229
inactive: [1] 0.995 | [2] 1 | [3] 0.997 | [5] 1.02 | [6] 1.02 | [7] 1 | [8] 1.01 | [9] 0.999 | [12] 1.02 | [13] 1 | [17] 0.979 | [19] 0.994 | [20] 1.01 | [21] 1 | [23] 0.996 | [24] 1 | [26] 1.01 | [28] 1.01 | [31] 1 | [33] 1.03 | [34] 1.1 | [35] 1.01 | [37] 1 | [38] 1 | [40] 1.01 | [41] 1 | [42] 0.992 | [43] 1.02 | [44] 1.01 | [45] 1.01 | [46] 1.01 | [47] 1 | [49] 1.02 | [50] 1 | [52] 1.08 | [54] 0.995 | [55] 1.04 | [58] 1.01 | [63] 1.01 | [64] 1.01 | [65] 1.01 | [66] 1 | [67] 1.01 | [68] 1 | [69] 1.02 | [70] 1.02 | [71] 1.03 | [73] 1 | [75] 1.04 | [78] 0.998 | [79] 1 | [82] 1.02 | [84] 0.976 | [85] 0.98 | [87] 1.02 | [91] 0.984

Cc1oc(S(=O)(=O)N(C)C)cc1C(=O)O
inactive: [1] 1.03 | [3] 1 | [7] 0.952 | [12] 1 | [17] 1.02 | [24] 1.01 | [28] 1.06 | S. cerevisiae deletion strains, locus YHR087W, strain rtc3, hits give low values 1.03 | S. cerevisiae deletion strains, locus YJL187C, strain SWE1, hits give low values 0.997 | [41] 0.987 | [42] 1 | [49] 1.07 | S. cerevisiae deletion strains, locus YLR058C, strain SHM2 (second series), hits give low values 1 | S. cerevisiae deletion strains, locus YLR085C, strain ARP6, hits give low values 1.08 | [52] 1.01 | S. cerevisiae deletion strains, locus YML094W, strain GIM5, hits give low values 1.06 | S. cerevisiae deletion strains, locus YMR219W, strain ESC1, hits give low values 1.01 | [63] 0.985 | [64] 0.976 | [67] 1.01 | S. cerevisiae deletion strains, locus YNL298W, strain CLA4 (second series), hits give low values 1 | [73] 1 | S. cerevisiae deletion strains, locus YNR030W, strain Alg12, hits give low values 1.02 | [75] 1.06 | [84] 1.08 | [85] 1.09 | S. cerevisiae deletion strains, locus YPR135W, strain CTF4, hits give low values 1.34

O=C(CCCCCCCCCCCCC1CCCC1)Nc1ccc(S(=O)(=O)c2ccc(NC(=O)CCCCCCCCCCCCC3CCCC3)cc2)cc1
inactive: [1] 1.01 | [2] 1.04 | [3] 1.02 | [4] 0.992 | [5] 1.02 | [6] 1.07 | [7] 1.03 | [8] 1.03 | [9] 1.01 | [10] 0.997 | [11] 0.989 | [12] 1.02 | [13] 1.03 | [14] 0.989 | [15] 0.983 | [16] 1 | [17] 1.02 | [18] 0.99 | [19] 1.02 | [20] 1.03 | [21] 0.992 | [22] 1 | [23] 1.03 | [24] 1.03 | [25] 1.01 | [26] 1.03 | [27] 0.984 | [28] 1.02 | [29] 0.99 | [30] 0.996 | [31] 1.02 | [32] 0.998 | [33] 1.02 | [34] 0.99 | [35] 1 | [36] 0.99 | [37] 1.04 | [38] 1.02 | [39] 1 | [40] 1.02 | [41] 1.03 | [42] 1.03 | [43] 0.991 | [44] 1 | [45] 1 | [46] 1 | [47] 1.02 | [48] 0.991 | [49] 1.04 | [50] 1.02 | [51] 0.989 | [52] 1.03 | [53] 0.997 | [54] 1.02 | [55] 1.03 | [56] 1 | [57] 1 | [58] 1.03 | [59] 1 | [60] 0.99 | [61] 0.988 | [62] 0.989 | [63] 1.04 | [64] 0.981 | [65] 1.04 | [66] 1.04 | [67] 1.02 | [68] 1.03 | [69] 1 | [70] 0.998 | [71] 1.01 | [72] 0.99 | [73] 1.02 | [74] 0.993 | [75] 1.14 | [76] 0.857 | [77] 0.992 | [78] 1.02 | [79] 1.01 | [80] 0.994 | [81] 0.993 | [82] 0.99 | [83] 0.998 | [84] 1.05 | [85] 1.01 | [86] 0.984 | [87] 0.996 | [88] 0.993 | [89] 0.997 | [90] 0.997 | [91] 1.01
